# Data published in ChEMBL document CHEMBL1961873, “Compounds: GSK PKIS; Assays: Nanosyn kinase panel” (2012).
# Assays:
# [1] = target: Serine/threonine-protein kinase pim-2 (Homo sapiens) (UniProt Q9P1W9); details: at 1 µM;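 also: each value is a mean of the inhibition measurements against the kinase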
# [2] = target: Serine/threonine-protein kinase pim-3 (Homo sapiens) (UniProt Q86V86); details: at 0.1 µM
# [3] = target: Serine/threonine-protein kinase pim-3 (Homo sapiens) (UniProt Q86V86); details: at 1 µM
# [4] = target: T1, MAP kinase-activated protein kinase 5 (Homo sapiens) (UniProt Q8IW41); details: at 0.1 µM
# T1 sequence (whole entry): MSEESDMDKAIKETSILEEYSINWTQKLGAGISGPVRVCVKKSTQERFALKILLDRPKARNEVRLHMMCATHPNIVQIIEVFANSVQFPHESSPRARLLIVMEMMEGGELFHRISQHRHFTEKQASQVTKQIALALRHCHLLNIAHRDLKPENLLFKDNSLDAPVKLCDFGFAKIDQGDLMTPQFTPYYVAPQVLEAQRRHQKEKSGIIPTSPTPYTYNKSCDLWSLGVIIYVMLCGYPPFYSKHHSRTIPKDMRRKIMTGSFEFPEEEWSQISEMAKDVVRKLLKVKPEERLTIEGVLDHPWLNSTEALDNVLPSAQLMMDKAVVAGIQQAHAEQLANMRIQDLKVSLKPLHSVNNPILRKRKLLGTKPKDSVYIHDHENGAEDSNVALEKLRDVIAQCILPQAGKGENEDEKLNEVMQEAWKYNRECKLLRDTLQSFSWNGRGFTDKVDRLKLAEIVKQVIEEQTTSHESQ
# [5] = target: T1, MAP kinase-activated protein kinase 5 (Homo sapiens); details: at 1 µM
# [6] = target: Serine/threonine-protein kinase SIK1 (Homo sapiens) (UniProt P57059); details: at 0.1 µM
# [7] = target: Serine/threonine-protein kinase SIK1 (Homo sapiens) (UniProt P57059); details: at 1 µM
# [8] = target: Serine/threonine-protein kinase SIK2 (Homo sapiens) (UniProt Q9H0K1); details: at 0.1 µM
# [9] = target: Serine/threonine-protein kinase SIK2 (Homo sapiens) (UniProt Q9H0K1); details: at 1 µM
# [10] = target: T2, Serine/threonine-protein kinase TBK1 (Homo sapiens) (UniProt Q9UHD2); details: at 0.1 µM
# T2 sequence (whole entry): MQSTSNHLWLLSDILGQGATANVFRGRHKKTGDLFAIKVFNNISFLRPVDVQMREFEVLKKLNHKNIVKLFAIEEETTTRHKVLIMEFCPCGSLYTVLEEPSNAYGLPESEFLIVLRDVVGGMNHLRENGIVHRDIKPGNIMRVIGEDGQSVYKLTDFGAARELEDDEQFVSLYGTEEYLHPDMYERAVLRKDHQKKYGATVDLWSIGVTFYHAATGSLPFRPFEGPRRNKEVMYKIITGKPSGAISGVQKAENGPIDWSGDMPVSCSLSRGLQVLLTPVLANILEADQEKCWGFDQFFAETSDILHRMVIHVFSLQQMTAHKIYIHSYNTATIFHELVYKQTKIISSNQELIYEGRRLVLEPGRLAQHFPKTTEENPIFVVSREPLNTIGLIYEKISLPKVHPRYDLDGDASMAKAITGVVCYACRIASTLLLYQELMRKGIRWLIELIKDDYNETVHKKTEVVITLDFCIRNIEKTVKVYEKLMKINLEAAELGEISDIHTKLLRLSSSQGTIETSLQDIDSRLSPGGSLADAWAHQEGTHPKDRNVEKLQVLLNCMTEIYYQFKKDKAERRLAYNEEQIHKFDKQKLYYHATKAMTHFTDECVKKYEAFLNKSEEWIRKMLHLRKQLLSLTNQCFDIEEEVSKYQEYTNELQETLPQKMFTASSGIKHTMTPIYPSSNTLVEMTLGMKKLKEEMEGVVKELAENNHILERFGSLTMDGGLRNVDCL
# [11] = target: T2, Serine/threonine-protein kinase TBK1 (Homo sapiens); details: at 1 µM
# [12] = target: T3, Testis-specific serine/threonine-protein kinase 1 (Homo sapiens) (UniProt Q9BXA7); details: at 0.1 µM
# T3 sequence (whole entry): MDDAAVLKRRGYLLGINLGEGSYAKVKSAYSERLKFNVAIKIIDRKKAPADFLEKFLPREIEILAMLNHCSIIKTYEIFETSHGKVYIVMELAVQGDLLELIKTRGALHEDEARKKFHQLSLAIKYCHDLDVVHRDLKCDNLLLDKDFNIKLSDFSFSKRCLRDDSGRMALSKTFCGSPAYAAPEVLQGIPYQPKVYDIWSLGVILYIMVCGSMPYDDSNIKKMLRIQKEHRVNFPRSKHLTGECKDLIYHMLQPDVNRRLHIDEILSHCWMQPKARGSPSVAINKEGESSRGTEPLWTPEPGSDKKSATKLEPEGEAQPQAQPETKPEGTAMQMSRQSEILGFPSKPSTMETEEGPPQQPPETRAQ
# [13] = target: T3, Testis-specific serine/threonine-protein kinase 1 (Homo sapiens); details: at 1 µM
# [14] = target: T4, Testis-specific serine/threonine-protein kinase 2 (Homo sapiens) (UniProt Q96PF2); details: at 0.1 µM
# T4 sequence (whole entry): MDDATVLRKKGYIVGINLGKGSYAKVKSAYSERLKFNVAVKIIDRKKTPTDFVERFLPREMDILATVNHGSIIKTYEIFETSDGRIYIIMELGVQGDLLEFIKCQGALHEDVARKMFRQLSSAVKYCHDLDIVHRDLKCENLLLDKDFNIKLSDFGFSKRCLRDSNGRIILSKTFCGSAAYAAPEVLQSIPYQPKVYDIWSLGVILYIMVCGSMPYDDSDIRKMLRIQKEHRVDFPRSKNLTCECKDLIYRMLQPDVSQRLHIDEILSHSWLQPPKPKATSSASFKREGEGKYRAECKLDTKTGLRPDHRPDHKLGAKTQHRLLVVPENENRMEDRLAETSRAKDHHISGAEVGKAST
# [15] = target: T4, Testis-specific serine/threonine-protein kinase 2 (Homo sapiens); details: at 1 µM
# [16] = target: Casein kinase I isoform alpha (Homo sapiens) (UniProt P48729); details: at 0.1 µM
# [17] = target: Casein kinase I isoform alpha (Homo sapiens) (UniProt P48729); details: at 1 µM
# [18] = target: Casein kinase I isoform gamma-1 (Homo sapiens) (UniProt Q9HCP0); details: at 0.1 µM
# [19] = target: Casein kinase I isoform gamma-1 (Homo sapiens) (UniProt Q9HCP0); details: at 1 µM
# [20] = target: Casein kinase I isoform gamma-2 (Homo sapiens) (UniProt P78368); details: at 0.1 µM;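 also: values are mean inhibition figures reported as part of the GSK PKIS dataset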
# Casein kinase I isoform gamma-2 (Homo sapiens), sequence (P78368 whole entry, looked up, canonical isoform): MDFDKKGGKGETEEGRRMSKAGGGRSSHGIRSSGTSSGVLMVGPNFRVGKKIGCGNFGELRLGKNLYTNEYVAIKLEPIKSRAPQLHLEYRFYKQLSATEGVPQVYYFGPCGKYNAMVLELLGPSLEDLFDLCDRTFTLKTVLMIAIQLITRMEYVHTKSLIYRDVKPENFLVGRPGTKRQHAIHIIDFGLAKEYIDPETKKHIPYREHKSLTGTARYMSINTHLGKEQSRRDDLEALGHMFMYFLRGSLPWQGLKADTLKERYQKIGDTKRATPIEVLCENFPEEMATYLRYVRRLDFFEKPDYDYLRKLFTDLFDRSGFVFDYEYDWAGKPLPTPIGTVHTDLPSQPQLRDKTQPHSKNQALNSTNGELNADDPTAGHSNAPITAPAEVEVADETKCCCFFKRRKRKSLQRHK
# Serine/threonine-protein kinase SIK2 (Homo sapiens), sequence (Q9H0K1 whole entry, looked up): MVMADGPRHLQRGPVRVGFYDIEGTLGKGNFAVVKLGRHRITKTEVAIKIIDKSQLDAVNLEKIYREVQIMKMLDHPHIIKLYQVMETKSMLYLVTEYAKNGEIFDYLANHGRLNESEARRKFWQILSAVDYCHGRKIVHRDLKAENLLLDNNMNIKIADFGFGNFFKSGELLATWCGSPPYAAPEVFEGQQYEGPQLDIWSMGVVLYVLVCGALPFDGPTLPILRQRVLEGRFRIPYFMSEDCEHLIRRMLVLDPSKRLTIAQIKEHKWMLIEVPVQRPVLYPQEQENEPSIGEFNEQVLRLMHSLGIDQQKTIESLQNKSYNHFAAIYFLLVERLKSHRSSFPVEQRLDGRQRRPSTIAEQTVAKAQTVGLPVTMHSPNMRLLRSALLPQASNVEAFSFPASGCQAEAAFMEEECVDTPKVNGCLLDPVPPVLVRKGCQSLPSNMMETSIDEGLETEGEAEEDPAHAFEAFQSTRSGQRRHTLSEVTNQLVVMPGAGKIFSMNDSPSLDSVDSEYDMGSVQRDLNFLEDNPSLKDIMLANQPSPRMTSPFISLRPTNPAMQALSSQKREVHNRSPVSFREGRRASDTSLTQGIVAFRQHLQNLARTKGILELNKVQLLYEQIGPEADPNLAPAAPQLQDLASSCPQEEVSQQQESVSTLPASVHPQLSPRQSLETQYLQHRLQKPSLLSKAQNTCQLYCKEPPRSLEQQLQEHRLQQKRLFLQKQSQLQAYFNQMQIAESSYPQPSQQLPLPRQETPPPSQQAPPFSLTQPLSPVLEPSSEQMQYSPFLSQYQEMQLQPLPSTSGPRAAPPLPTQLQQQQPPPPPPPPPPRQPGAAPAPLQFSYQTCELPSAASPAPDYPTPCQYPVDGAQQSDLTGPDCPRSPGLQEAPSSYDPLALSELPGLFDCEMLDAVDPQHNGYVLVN
# Serine/threonine-protein kinase SIK1 (Homo sapiens), sequence (P57059 whole entry): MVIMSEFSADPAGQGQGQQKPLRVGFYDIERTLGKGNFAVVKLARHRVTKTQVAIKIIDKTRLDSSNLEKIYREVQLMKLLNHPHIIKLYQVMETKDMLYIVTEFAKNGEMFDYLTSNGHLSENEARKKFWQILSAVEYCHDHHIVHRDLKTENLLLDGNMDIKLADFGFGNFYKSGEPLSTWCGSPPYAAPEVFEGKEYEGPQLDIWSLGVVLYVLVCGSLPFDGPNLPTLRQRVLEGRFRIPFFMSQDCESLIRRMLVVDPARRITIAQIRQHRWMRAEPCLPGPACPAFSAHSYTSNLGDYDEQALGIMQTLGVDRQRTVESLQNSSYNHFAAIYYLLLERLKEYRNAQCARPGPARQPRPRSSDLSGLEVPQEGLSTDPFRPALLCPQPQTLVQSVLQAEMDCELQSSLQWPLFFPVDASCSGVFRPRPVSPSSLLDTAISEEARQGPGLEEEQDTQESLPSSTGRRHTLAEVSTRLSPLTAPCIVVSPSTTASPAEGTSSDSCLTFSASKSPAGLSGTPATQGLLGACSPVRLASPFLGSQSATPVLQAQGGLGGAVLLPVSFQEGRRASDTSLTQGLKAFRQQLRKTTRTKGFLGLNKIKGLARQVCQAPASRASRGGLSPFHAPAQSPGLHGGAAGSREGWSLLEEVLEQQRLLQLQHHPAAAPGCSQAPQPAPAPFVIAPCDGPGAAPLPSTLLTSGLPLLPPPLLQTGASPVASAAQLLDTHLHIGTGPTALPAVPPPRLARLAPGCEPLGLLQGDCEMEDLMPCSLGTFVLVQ
# Casein kinase I isoform alpha (Homo sapiens), sequence (P48729 2-337 limits assumed): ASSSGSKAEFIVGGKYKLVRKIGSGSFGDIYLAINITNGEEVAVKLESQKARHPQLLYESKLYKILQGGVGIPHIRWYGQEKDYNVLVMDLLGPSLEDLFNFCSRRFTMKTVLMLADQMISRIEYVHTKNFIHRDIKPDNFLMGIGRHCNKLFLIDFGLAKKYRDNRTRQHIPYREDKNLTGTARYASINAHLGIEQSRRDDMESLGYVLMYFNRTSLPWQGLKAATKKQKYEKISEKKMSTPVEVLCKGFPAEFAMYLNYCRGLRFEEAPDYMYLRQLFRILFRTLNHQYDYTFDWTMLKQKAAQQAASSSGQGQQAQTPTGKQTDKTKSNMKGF
# Casein kinase I isoform gamma-1 (Homo sapiens), sequence (Q9HCP0 whole entry, looked up, canonical isoform): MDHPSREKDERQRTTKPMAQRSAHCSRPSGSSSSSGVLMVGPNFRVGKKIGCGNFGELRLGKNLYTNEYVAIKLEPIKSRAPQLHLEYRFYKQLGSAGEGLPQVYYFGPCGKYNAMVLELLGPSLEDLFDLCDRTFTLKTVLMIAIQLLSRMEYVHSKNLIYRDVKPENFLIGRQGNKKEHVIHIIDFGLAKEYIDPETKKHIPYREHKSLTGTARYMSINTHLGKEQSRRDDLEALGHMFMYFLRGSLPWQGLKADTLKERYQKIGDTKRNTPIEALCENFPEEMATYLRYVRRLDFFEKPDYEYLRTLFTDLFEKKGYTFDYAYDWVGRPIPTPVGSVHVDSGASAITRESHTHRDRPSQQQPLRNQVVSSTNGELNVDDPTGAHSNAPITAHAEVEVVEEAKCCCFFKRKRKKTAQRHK
# Serine/threonine-protein kinase pim-2 (Homo sapiens), sequence (Q9P1W9 whole entry, looked up): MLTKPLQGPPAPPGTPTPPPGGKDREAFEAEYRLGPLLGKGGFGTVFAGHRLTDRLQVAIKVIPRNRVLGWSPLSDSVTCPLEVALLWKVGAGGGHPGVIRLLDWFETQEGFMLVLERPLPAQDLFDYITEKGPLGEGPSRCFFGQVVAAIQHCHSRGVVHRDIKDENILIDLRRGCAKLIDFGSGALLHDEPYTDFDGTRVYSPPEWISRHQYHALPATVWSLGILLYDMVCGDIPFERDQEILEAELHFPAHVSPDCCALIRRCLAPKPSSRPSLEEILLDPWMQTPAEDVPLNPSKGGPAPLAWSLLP
SMILES,inhibition [1],inhibition [2],inhibition [3],inhibition [4],inhibition [5],inhibition [6],inhibition [7],inhibition [8],inhibition [9],inhibition [10],inhibition [11],inhibition [12],inhibition [13],inhibition [14],inhibition [15],inhibition [16],inhibition [17],inhibition [18],inhibition [19],inhibition [20]
NS(=O)(=O)c1cccc(Nc2cc(-c3ccc(F)cc3)n[nH]2)c1,1.85%,2.44%,5.79%,1.15%,2.81%,7.9%,33.8%,11.7%,37.9%,2.64%,15.2%,4.49%,6.59%,3.05%,2.38%,-3.61%,3.36%,2.11%,3.54%,1.72%
N#Cc1c(NC(=O)c2ccccc2F)sc2c1CCCC2,0.56%,0.44%,2.71%,-0.42%,-0.7%,0.64%,2.74%,-2.07%,-0.94%,-1.61%,-0.25%,0.47%,0.66%,0.05%,0.04%,-1.71%,-1.69%,-1.23%,-0.65%,-1.34%
ON=C1CCc2cc(-c3nc(C4CCNCC4)[nH]c3-c3ccncc3)ccc21,2.02%,-0.74%,-1.33%,-0.32%,-1.28%,-0.24%,0.92%,-6.05%,3.25%,0.4%,1.68%,0.96%,0.73%,-0.31%,-0.97%,-0.25%,8.55%,0.25%,1.66%,1.32%
NS(=O)(=O)c1ccc(Nc2cc(-c3cccc(O)c3)n[nH]2)cc1,1.32%,-2.75%,-0.87%,1.59%,1.7%,6.53%,13.8%,6.19%,16.4%,4.83%,6.87%,3.95%,3.25%,1.95%,1.79%,3.67%,5.95%,5.15%,6.27%,3.99%
COc1cccc(-n2ncc3c(N/N=C/c4ccc(S(C)(=O)=O)cc4)ncnc32)c1,-2.5%,0.09%,2.23%,0.26%,0.26%,4.24%,26%,19.1%,29.9%,8.06%,7.99%,1.1%,-0.61%,0.93%,0.31%,2.28%,5.91%,-2.52%,-0.99%,-2.87%
Nc1nccc(C#Cc2cncnc2Nc2ccc(OCc3cccc(F)c3)c(Cl)c2)n1,1.29%,-0.87%,-1.09%,0.74%,-0.01%,5.03%,6.42%,5.11%,8.28%,4.36%,9.39%,2.97%,1.86%,1.69%,-1.18%,4.12%,5.01%,3.44%,4.16%,2.25%
COc1cc(/C=N/Nc2ncnc3c2cnn3C(C)C)ccc1O,4.35%,1.2%,7.74%,0.1%,0.02%,2.84%,14.5%,2.78%,23.1%,2.37%,6.12%,1.68%,1.76%,0.77%,1.4%,-0.04%,0.99%,1.74%,3.2%,1.49%
OCc1ccc(-c2nc(-c3ccccn3)c(-c3ccc4c(c3)OCO4)[nH]2)cc1,1.41%,-1.14%,-3.44%,1.17%,-0.12%,9%,5.84%,8.76%,7.48%,2.36%,4.95%,3.19%,1.78%,0.7%,-1.56%,9.48%,43.3%,4.27%,5.16%,3.01%
O=S(=O)(CCOCc1ccc(-c2ccc3ncnc(Nc4ccc(OCc5cccc(F)c5)c(Cl)c4)c3c2)o1)c1ccccc1,2.24%,0.82%,2.26%,0.61%,0.15%,3.79%,5.54%,0.88%,1.15%,0.12%,2.8%,2.84%,3.29%,0.64%,1.88%,-0.6%,-0.08%,0.56%,1.02%,0.09%
NS(=O)(=O)c1ccc(N/N=C2\C(=O)Nc3ccc(Cl)cc32)cc1,2.1%,0.5%,4.86%,1.31%,3.24%,3.88%,10.9%,3.51%,10.6%,2.27%,9.93%,4.37%,6.32%,3.29%,2.98%,3.27%,4.21%,2.59%,3.4%,2.56%
O=C1Nc2ccc(-c3cccnc3)cc2C1=Cc1cc(Br)c(O)c(Br)c1,46.5%,8.54%,49%,0.52%,0.45%,6.08%,4.86%,-1.13%,-0.16%,3.66%,7.51%,2.68%,1.29%,0.55%,-0.14%,6.06%,3.87%,4.05%,4.74%,2.62%
NS(=O)(=O)c1ccc(-c2cc3ccncc3cc2OCc2ccccc2)cc1,-1.33%,-0.2%,1.38%,0.82%,1.86%,4.35%,10.3%,6.46%,4.1%,5.88%,2.74%,3.43%,3.97%,2.95%,2.52%,4.76%,3.35%,2.57%,3.44%,1.61%
Cc1ccc(Nc2ccnc(Nc3cccc(C(N)=O)c3)n2)cc1O,-3.06%,0.18%,1.91%,1.13%,1.29%,29.8%,80.2%,13.1%,53.5%,2.74%,19.6%,3.41%,5.19%,1.39%,1.65%,1.66%,4.05%,-1.2%,1.43%,-1.06%
N#Cc1cccc(Nc2nccc(-c3cnn4ncccc34)n2)c1,7.85%,4.41%,34%,1.48%,4.15%,8.01%,15.1%,4.44%,11.9%,1.58%,22.1%,6.69%,10.6%,2.43%,2.95%,28.9%,69.8%,5.75%,28.2%,6.38%
